# Screen size: about 39,000 compounds; about 3,300 (8.5%) were called active. The list comes from a sample in which actives are over-represented; it also holds similar structures and randomly drawn compounds.
# Test system: HepG2
# Test: cytotoxicity call (relative viability < 0.9)
# Details: 10 µM
row,SMILES,cytotoxicity call
1,C[C@H]1CN([C@@H](C)CO)C(=O)c2cc(NC(=O)Nc3ccc4c(c3)OCO4)ccc2O[C@H]1CN(C)C(=O)Nc1ccc(C(F)(F)F)cc1,inactive
2,CC1(C)S[C@@H]2[C@H](NC(=O)[C@H](N)c3ccc(O)cc3)C(=O)N2[C@H]1C(=O)O,inactive
3,O=C(CN1CCOCC1)N[C@@H]1CC[C@H](CCNC(=O)Nc2cc(F)ccc2F)O[C@H]1CO,inactive
4,O=C(C[C@@H]1C[C@@H]2c3cc(NC(=O)NC4CCCC4)ccc3O[C@@H]2[C@H](CO)O1)NCc1ccc(-c2ccccc2)cc1,inactive
5,C[C@H](NC(=O)C[C@@H]1CC[C@H](NC(=O)CN2CCOCC2)[C@@H](CO)O1)c1ccccc1,inactive
6,NC(=O)NC(=O)C[C@H]1Nc2ccccc2NC1=O,inactive
7,O=C(CN1CCOCC1)NCC[C@@H]1CC[C@@H](NC(=O)Nc2ccccc2)[C@H](CO)O1,inactive
8,COc1ccc(S(=O)(=O)N2C[C@H](O)COC[C@@H]3O[C@H](CC(=O)NCc4ccc(Cl)c(Cl)c4)CC[C@H]32)cc1,inactive
9,COc1ccccc1S(=O)(=O)N[C@H]1CC[C@H](CCNC(=O)C2CC2)O[C@@H]1CO,inactive
10,C[C@H](CO)N1C[C@H](C)[C@H](CN(C)Cc2ccc(C(F)(F)F)cc2)Oc2ccc(NC(=O)Nc3cccc4ccccc34)cc2C1=O,active
11,CCN1C[C@]23CN(C(=O)c4ccn[nH]4)C[C@@H](C[C@H]2S1(=O)=O)O3,inactive
12,C[C@@H]1CN([C@H](C)CO)C(=O)c2cc(NC(=O)Nc3ccc(C(F)(F)F)cc3)ccc2O[C@@H]1CN(C)Cc1ccccc1,active
13,COc1ccc(S(=O)(=O)N(C)C[C@@H]2Oc3c(NC(=O)c4cc(C)nn4C)cccc3C(=O)N([C@@H](C)CO)C[C@H]2C)cc1,inactive
14,Cc1c2oc3c(C)ccc(C(=O)OC(C)C4NC(=O)C(C(C)C)N(C)C(=O)CN(C)C(=O)C5CCCN5C(=O)C(C(C)C)NC4=O)c3nc-2c(C(=O)OC(C)C2NC(=O)C(C(C)C)N(C)C(=O)CN(C)C(=O)C3CCCN3C(=O)C(C(C)C)NC2=O)c(N)c1=O (stereo not given),active
15,C[C@H](CO)N1C[C@H](C)[C@H](CN(C)C)Oc2ccc(NS(=O)(=O)c3cn(C)cn3)cc2CC1=O,inactive
16,C[C@@H]1CN([C@H](C)CO)C(=O)c2cccc(NC(=O)C3CC3)c2O[C@H]1CN(C)Cc1ccc(Oc2ccccc2)cc1,inactive
17,C[C@H](CO)N1C[C@H](C)[C@H](CN(C)S(=O)(=O)c2cn(C)cn2)Oc2ccc(NC(=O)CCCN(C)C)cc2CC1=O,inactive
18,Cc1ccc(S(=O)(=O)N(C)C[C@H]2Oc3ccc(NS(=O)(=O)c4ccc(F)cc4)cc3CC(=O)N([C@@H](C)CO)C[C@H]2C)cc1,inactive
19,COc1cc(C[C@H]2CO[C@H](c3ccc(O)c(OC)c3)[C@@H]2CO[C@H]2O[C@@H](CO)[C@@H](O)[C@@H](O)[C@@H]2O)ccc1O,active
20,Cc1cccn2c(=O)c(-c3nn[nH]n3)cnc12,inactive
21,C[C@@H]1CN([C@@H](C)CO)C(=O)c2cccc(NC(=O)Nc3ccc4c(c3)OCO4)c2O[C@@H]1CN(C)Cc1ccc(C(F)(F)F)cc1,inactive
22,C[C@H](CO)N1C[C@H](C)[C@@H](CN(C)Cc2ccc(Oc3ccccc3)cc2)Oc2ccc(NC(=O)Nc3ccc(F)cc3)cc2C1=O,inactive
23,C=CCOc1nc(NCC)nc(N(C)C)n1,inactive
24,C[C@H](CO)N1C[C@H](C)[C@@H](CN(C)Cc2ccc3c(c2)OCO3)Oc2ccc(NC(=O)Cn3cnnn3)cc2C1=O,inactive
25,C[C@@H]1CN([C@H](C)CO)C(=O)c2cccc(NS(=O)(=O)c3ccc(F)cc3)c2O[C@@H]1CN(C)Cc1ccc(Cl)c(Cl)c1,inactive

row,SMILES,cytotoxicity call
1,C[C@H](CO)N1C[C@H](C)[C@H](CN(C)C(=O)NC2CCCCC2)Oc2ccc(NC(=O)Nc3cccc4ccccc34)cc2CC1=O,inactive
2,Cc1noc(C)c1NC(=O)N(C)C[C@H]1OCCCC[C@@H](C)Oc2ccc(NC(=O)Nc3ccc(C(F)(F)F)cc3)cc2C(=O)N([C@@H](C)CO)C[C@H]1C,inactive
3,Cl.N#Cc1ccc2[nH]cc(CCCCN3CCN(c4ccc5oc(C(N)=O)cc5c4)CC3)c2c1,active
4,Cc1ccc(Oc2ccccc2)c(NC(=O)c2ccccc2)c1,active
5,C[C@@H]1CN([C@H](C)CO)C(=O)c2cc(NS(=O)(=O)c3ccccc3)ccc2O[C@@H](C)CCCCO[C@@H]1CN(C)C(=O)C1CCCCC1,inactive
6,C[C@H]1CN([C@@H](C)CO)S(=O)(=O)c2ccc(C#Cc3ccncc3)cc2O[C@H]1CN(C)C(=O)c1ccncc1,active
7,COc1ccc(NC(=O)Nc2cccc3c2O[C@H](CN(C)S(C)(=O)=O)[C@@H](C)CN([C@H](C)CO)C3=O)cc1,inactive
8,C[C@@H]1O[C@H](O[C@H]2[C@H](OC(=O)[C@]34CCC(C)(C)C[C@@H]3C3=CC[C@@H]5[C@@]6(C)CC[C@H](O[C@@H]7O[C@@H](C)[C@H](O[C@@H]8OC[C@@H](O)[C@H](O)[C@H]8O)[C@@H](O)[C@H]7O)C(C)(C)[C@@H]6CC[C@@]5(C)[C@]3(C)C[C@@H]4O)OC[C@H](O)[C@H]2O)[C@H](O)[C@H](O)[C@H]1O[C@@H]1O[C@H](CO)[C@@H](O)[C@H](O)[C@H]1O,inactive
9,C[C@@H]1CN([C@@H](C)CO)C(=O)c2c(c3ccccc3n2C)-c2ccccc2CO[C@@H]1CN(C)Cc1cccc(C(=O)O)c1,inactive
10,C[C@@H]1CN([C@H](C)CO)C(=O)c2cccc(NC(=O)Nc3ccc(F)cc3)c2O[C@H]1CN(C)Cc1ccc(Cl)c(Cl)c1,inactive
11,COc1cccc(S(=O)(=O)N[C@@H]2C=C[C@H](CC(=O)NC3CCC3)O[C@H]2CO)c1,inactive
12,Cc1ccccc1S(=O)(=O)N1C[C@H](O)COC[C@@H]2O[C@@H](CC(=O)NCCc3ccccc3)CC[C@H]21,inactive
13,Cc1ccc(S(=O)(=O)Nc2ccc3c(c2)C(=O)N([C@H](C)CO)C[C@@H](C)[C@H](CN(C)C(=O)Nc2ccccc2)OCCCC[C@H](C)O3)cc1,inactive
14,C[C@H]1CN([C@@H](C)CO)C(=O)c2c(c3ccccc3n2C)-c2ccccc2CO[C@H]1CN(C)S(=O)(=O)c1ccc(Cl)cc1,active
15,C[C@@H]1CN([C@H](C)CO)S(=O)(=O)c2ccc(C#CCC3CCCC3)cc2O[C@H]1CN(C)C(=O)c1cnccn1,inactive
16,C[C@@H]1CN([C@@H](C)CO)C(=O)c2c(c3ccccc3n2C)-c2ccccc2CO[C@H]1CN(C)S(=O)(=O)c1ccc(Cl)cc1,active
17,Cc1ccc(S(=O)(=O)Nc2ccc3c(c2)C(=O)N([C@@H](C)CO)C[C@@H](C)[C@@H](CN(C)C(=O)Nc2ccccc2)OCCCC[C@H](C)O3)cc1,inactive
18,C[C@H](CO)N1C[C@H](C)[C@@H](CN(C)C(=O)Nc2ccc(C(F)(F)F)cc2)OCCCC[C@H](C)Oc2ccc(NC(=O)Nc3ccc(F)cc3)cc2C1=O,inactive
19,C=C(C)[C@H]1CC=C(C)CC1,inactive
20,C[C@@H]1CN([C@@H](C)CO)S(=O)(=O)c2ccc(C3=CCCC3)cc2O[C@@H]1CN(C)C(=O)Cc1ccncc1,inactive
21,COc1ccccc1OCCNCC(O)COc1cccc2[nH]c3ccccc3c12 (stereo not given),active
22,C[C@H](CO)N1C[C@H](C)[C@@H](CN(C)Cc2ccc(Cl)c(Cl)c2)OCCCC[C@H](C)Oc2ccc(NC(=O)CCC(F)(F)F)cc2C1=O,inactive
23,CCn1cc(C(=O)O)c(=O)c2cc(F)c(N3CCNC(C)C3)c(F)c21.Cl (stereo not given),inactive
24,Nc1ncnc2c1CCC2,inactive
25,C[C@@H]1CN([C@@H](C)CO)S(=O)(=O)c2ccc(Br)cc2O[C@H]1CN(C)Cc1ccccc1F,inactive

row,SMILES,cytotoxicity call
1,C[C@H]1CN([C@@H](C)CO)C(=O)Cc2cc(NS(=O)(=O)c3ccc(F)cc3)ccc2O[C@H]1CN(C)Cc1ccc(Cl)c(Cl)c1,active
2,CC(C)CC#Cc1cnc2c(c1)C(=O)N([C@H](C)CO)C[C@@H](C)[C@@H](CN(C)C(=O)c1ccc3c(c1)OCO3)O2,inactive
3,C[C@H](CO)N1C[C@H](C)[C@H](CN(C)Cc2ccc(Oc3ccccc3)cc2)Oc2ncc(-c3cccnc3)cc2C1=O,inactive
4,Cc1noc(C)c1NC(=O)Nc1ccc2c(c1)C(=O)N([C@H](C)CO)C[C@@H](C)[C@H](CN(C)Cc1ccc3c(c1)OCO3)OCCCC[C@H](C)O2,inactive
5,COc1ccc(S(=O)(=O)Nc2cccc3c2O[C@@H](CN(C)C(=O)Nc2c(C)noc2C)[C@H](C)CN([C@@H](C)CO)C3=O)cc1,inactive
6,CCS(=O)(=O)Nc1ccc2c(c1)C(=O)N(C)[C@@H]1CC[C@@H](CC(=O)NCCOC)O[C@@H]1CO2,inactive
7,CO[C@@H]1CN(C)C(=O)c2cc(NC(=O)C3CCOCC3)ccc2OC[C@H](C)N(Cc2cccnc2)C[C@H]1C,inactive
8,CCOC(=O)C1=NNC[C@@H]1C(=O)OCC,inactive
9,C[C@@H]1CCCCO[C@@H](CN(C)S(C)(=O)=O)[C@@H](C)CN([C@H](C)CO)C(=O)c2cc(NC(=O)c3ccncc3)ccc2O1,inactive
10,CC(C)NC(=O)N(C)C[C@@H]1Oc2c(NS(=O)(=O)c3cn(C)cn3)cccc2C(=O)N([C@@H](C)CO)C[C@H]1C,inactive
11,COc1ccc(NC(=O)Nc2cccc3c2O[C@H](CN(C)C(=O)Nc2cccc4ccccc24)[C@H](C)CN([C@H](C)CO)C3=O)cc1,active
12,C[C@@H]1CN([C@H](C)CO)C(=O)c2cc(NS(=O)(=O)c3ccc(Cl)cc3)ccc2O[C@@H](C)CCCCO[C@@H]1CN(C)C(=O)CCC(F)(F)F,inactive
13,C[C@@H]1CN([C@H](C)CO)C(=O)Cc2cc(NC(=O)C3CCCCC3)ccc2O[C@H]1CN(C)Cc1ccc(Oc2ccccc2)cc1,inactive
14,C[C@H]1CN([C@@H](C)CO)C(=O)c2cc(NS(=O)(=O)c3cn(C)cn3)ccc2O[C@H]1CN(C)C(=O)Nc1ccc2c(c1)OCO2,inactive
15,COc1ccc(-c2cc(=O)c3c(OC)c(OC)c(OC)c(OC)c3o2)cc1OC,inactive
16,O=c1c(O)cccc2cc(O)c(O)c(O)c12,inactive
17,C[C@@H]1CN([C@H](C)CO)C(=O)c2c(c3ccccc3n2C)-c2ccccc2CO[C@H]1CN(C)C(=O)Nc1ccc(-c2ccccc2)cc1,active
18,NC(=O)CCCCC(N)=O,inactive
19,COc1ccc(NC(=O)N(C)C[C@H]2Oc3ccc(NC(=O)Nc4ccc(C(F)(F)F)cc4)cc3CC(=O)N([C@@H](C)CO)C[C@H]2C)cc1,active
20,C[C@@H]1CN([C@@H](C)CO)C(=O)Cc2cc(NC(=O)c3ccncc3)ccc2O[C@H]1CN(C)S(=O)(=O)c1ccc(F)cc1,inactive
21,COc1ccc(C(N)=S)cn1,inactive
22,CCS(=O)(=O)N1C[C@]2(C1)CN([C@@H](CO)c1c2c2ccc(cc2n1C)OC)C(=O)c1ccc(cc1)F,inactive
23,Cc1noc(C)c1S(=O)(=O)Nc1ccc2c(c1)CC(=O)N([C@H](C)CO)C[C@@H](C)[C@H](CN(C)Cc1ccc(-c3ccccc3)cc1)O2,inactive
24,C[C@H](CO)N1C[C@H](C)[C@@H](CN(C)Cc2ccc(Cl)c(Cl)c2)OCCCC[C@H](C)Oc2ccc(NS(=O)(=O)c3ccccc3)cc2C1=O,active
25,Cc1ccc(S(=O)(=O)Nc2ccc3c(c2)CC(=O)N([C@@H](C)CO)C[C@@H](C)[C@H](CN(C)S(C)(=O)=O)O3)cc1,inactive

# From the antibiotic and cytotoxicity screens of Wong et al. (2023)
